The whole screen tested about 350,000 compounds, of which about 7,000 (2%) were called active. The list comes from a sample in which actives are over-represented; it also holds similar structures and randomly drawn compounds. Unmarked numbers belong to inactive results. Rule as the data show it: active = activation above about 40%; inconclusive = no clear call, values can overlap the other calls; inactive = below that.

The experiment is described as follows: Bmi1 luciferase reporter increase in mESCs, primary screen, esBAF inhibitor project, mouse ES cells, Bmi1 luciferase knock-in, single point (AID 602393).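 Also: 0% = median of the plate's neutral control wells and 100% = double that signal; a rise in the Bmi1 reporter signal indicates esBAF inhibition.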 The settings on record: 24 h, at 12.5 µM, active compounds read high, 100% = twice the neutral-well signal.
With `C[C@@H]1CN([C@@H](C)CO)S(=O)(=O)c2ccc(/C=C/c3ccccc3)cc2O[C@@H]1CN(C)C(=O)Nc1cc(F)ccc1F`, the reporter increase is 2%.

As to `CCNC(=O)[C@@H]1[C@@H](CO)[C@@H]2Cn3c(ccc(-c4ccncc4)c3=O)[C@@H]2N1Cc1cc(F)ccc1F`, the reporter increase was -2.84%.

In the case of `COc1cc(NC(=O)CCNC(=O)Cn2ccc3ccccc3c2=O)cc(OC)c1OC`, the reporter increase is 52.2% (active).

For `Cc1ccn2c(=O)nc(SCC(=O)NCc3ccc(F)cc3)nc2c1`, the reporter increase is -3.54%.

As to `O=C(Cc1ccccn1)NCC[C@H]1CC[C@H](NS(=O)(=O)c2ccccc2)[C@@H](CO)O1`, the reporter increase was -4.76%.

As to `C[C@@H]1CN([C@H](C)CO)C(=O)CCCn2cc(nn2)CO[C@@H]1CN(C)Cc1ccc2cccnc2c1`, the reporter increase is -4.13%.

As for `COc1cccc(-c2noc(C3CCCN(C(=O)c4ccc(F)cc4)C3)n2)c1` (stereo not drawn), the reporter increase is 5.64%.

As to `Fc1ccc2nc(N3CCCCC3)sc2c1`, the reporter increase was 45.1% (active).

For `O=C(CN1CCCSc2ccccc21)N1CCN(S(=O)(=O)c2ccccc2)CC1`, the reporter increase was 3.15%.

`CC(C)C(=O)Nc1c(C(=O)c2ccc(F)cc2)oc2ccccc12`: the reporter increase is -8.19%.

For the molecule `C[C@@H]1CN([C@@H](C)CO)C(=O)c2cc(N(C)C)ccc2O[C@@H](C)CCCCO[C@H]1CN(C)Cc1ccncc1`, the reporter increase is -3.61%.

Consider `C[C@H](NC(=O)C[C@H]1C=C[C@H](NS(=O)(=O)c2cccc(F)c2)[C@@H](CO)O1)c1ccccc1`, for which the reporter increase is -4.57%.

On to `C=CCSc1nnc(N2C(=O)C(O)=C(C(=O)c3ccco3)C2c2ccc(F)cc2)s1` (stereo not drawn), for which the reporter increase is 10.6%.

Turning to `CO[C@@H]1CC[C@@H]2CCOc3ccc(C#N)cc3C(=O)N(C)C[C@H](c3ccccc3)CC(=O)N(C)C[C@H]1O2`, the reporter increase was -4.55%.

On to `CC(C)(C)NC(=O)c1cc(NC(=O)c2ccco2)cc(NC(=O)c2ccco2)c1`, for which the reporter increase was -7.07%.

On to `CCOc1cccc(C(=O)Nc2cnn(Cc3ccccc3)c2)c1`, for which the reporter increase is 13%.

For the molecule `COc1ccc(/C=N/Nc2nc3ccccc3o2)cc1OC`, the reporter increase is 45.9% (active).

As for `Cc1ccc(S(=O)(=O)N2C[C@H](O)COC[C@@H]3O[C@@H](CC(=O)NCC4CCCCC4)CC[C@H]32)cc1`, the reporter increase is -0.379%.

In the case of `O=C1/C(=C/c2cccs2)CCc2ccccc21`, the reporter increase is 56.4% (active).

Consider `O=C(NC(=S)NC1CCCCC1)c1ccc(Cl)cc1`, for which the reporter increase is 92.1% (active).

Take `CCCn1nnc(NC(=O)COc2ccc(CC)cc2)n1`: the reporter increase was -6.66%.

As for `COc1ccc(-c2csc(Nc3cccc(C)n3)n2)cc1OC`, the reporter increase was 86.6% (active).

For the molecule `CNC[C@H]1OCCCC[C@H](C)Oc2ccc(NS(C)(=O)=O)cc2C(=O)N([C@@H](C)CO)C[C@H]1C`, the reporter increase was 3.58%.

For the molecule `CC(=O)Nc1ccc(C(=O)CSc2nc3ccc(C)cc3[nH]2)cc1`, the reporter increase is 1.14%.

Consider `CC(=O)Nc1cccc(OCC(=O)/C=C2\N(C)c3ccccc3C2(C)C)c1`, for which the reporter increase was -12.2%.

With `C[C@@H]1CN([C@@H](C)CO)C(=O)Cc2cc(NC(=O)Nc3ccc4c(c3)OCO4)ccc2O[C@H]1CN(C)S(=O)(=O)c1ccc(F)cc1`, the reporter increase was -0.705%.

For the molecule `CCOC(=O)c1[nH]c2c(c1C)C(=O)CC(c1ccc(N(C)C)cc1)C2` (stereo not drawn), the reporter increase was 51.2% (active).

Turning to `O=C(CN1CCOCC1)N[C@@H]1CC[C@@H](CCNC(=O)C2CCCCC2)O[C@@H]1CO`, the reporter increase was 0.276%.

As for `O=C(N/N=C\c1cccc(Br)c1)c1ccccc1-n1cccc1`, the reporter increase was 3.44%.

In the case of `COc1ccc(C(=O)NC(=S)NC2CCCCC2)cc1`, the reporter increase is 53.2% (active).

For the molecule `C[C@@H]1CN([C@H](C)CO)C(=O)c2cc(C#CC3(O)CCCC3)cnc2O[C@H]1CN(C)Cc1ccncc1`, the reporter increase was -2.58%.

Take `O=C([C@@H]1[C@@H](CO)[C@@H]2Cn3c(ccc(C4=CCCC4)c3=O)[C@H]1N2C(=O)c1ccncc1)N1CCCCC1`: the reporter increase was -2.02%.

Consider `Cc1ccc(NC(=O)c2ccn(C(=O)Nc3ccccc3)n2)c(C)c1`, for which the reporter increase is 33.7%.

For the molecule `O=C(c1ccco1)N1CCN(c2cccc(Cl)c2)CC1`, the reporter increase was 45.4% (active).

As for `Cc1ccc(S(=O)(=O)Nc2ccc3c(c2)C(=O)N([C@H](C)CO)C[C@H](C)[C@@H](CN(C)S(=O)(=O)c2cn(C)cn2)OCCCC[C@H](C)O3)cc1`, the reporter increase was -6.8%.

Consider `CO[C@H]1CN(C)C(=O)c2cc(NC(C)=O)ccc2OC[C@H](C)N(C(=O)C2CC2)C[C@H]1C`, for which the reporter increase is -2.16%.

For `Cc1nn(-c2ccccc2)c(Cl)c1/C=N/NC(=O)c1nn(C)cc1[N+](=O)[O-]`, the reporter increase is 52.5% (active).

As to `O=C(NC1CCCCC1)[C@@H]1[C@@H](CO)[C@@H]2Cn3c(cccc3=O)[C@@H]2N1C(=O)CC1CC1`, the reporter increase is 0.341%.

Take `Cc1ccc(-c2noc(C3CCCN(C(=O)c4cccc(Cl)c4)C3)n2)o1` (stereo not drawn): the reporter increase was 46.6% (active).

As to `O=C(COC(=O)c1ccc(O)cc1O)NC(=O)c1ccccc1`, the reporter increase is -3.35%.

For the molecule `CCCNC(=O)N1[C@H](CNC(=O)c2cccc(F)c2)[C@H](c2ccccc2)[C@@H]1CO`, the reporter increase is 3.53%.

On to `COc1ccc2c(Cl)c(C(=O)NCc3ccco3)sc2c1`, for which the reporter increase is 35.4%.

Regarding `COCC(=O)Nc1ccc2c(c1)OC[C@H](C)N(Cc1ccccc1OC)C[C@@H](C)[C@@H](OC)CN(C)C2=O`, the reporter increase is 0.256%.

Consider `Cc1cccc(S(=O)(=O)N2CC[C@@H]3[C@H]2c2cc(C#Cc4ccc(F)cc4)ccc2N[C@@H]3CO)c1`, for which the reporter increase was 1.22%.

In the case of `CC(C)NC(=O)N(C)C[C@H]1Oc2ncc(C#CC3CC3)cc2C(=O)N([C@H](C)CO)C[C@@H]1C`, the reporter increase was -3.17%.

Regarding `CCC(CC)c1nnc(NC(=O)C2CCN(C(=O)c3ccco3)CC2)s1`, the reporter increase is 3.96%.

As for `CC(=O)c1ccc2c(ccc3ccccc32)c1`, the reporter increase was 43.2% (active).

Regarding `COc1cccc(NC(=O)COC(=O)/C=C/c2ccco2)c1`, the reporter increase is -3.7%.

On to `O=C(CN1CCCSc2ccccc21)N1CCN(S(=O)(=O)c2cccc(F)c2)CC1`, for which the reporter increase was 2.16%.

As for `CC1CCCN(CC(=O)Nc2cc(Cl)ccc2Oc2ccccc2)C1` (stereo not drawn), the reporter increase was 0.159%.

Take `C=CCNC(=O)c1cc(-c2ccccc2O)on1`: the reporter increase is 35.4%.

For the molecule `CS(=O)(=O)N1C[C@@H](O)COC[C@@H]2O[C@H](CC(=O)NC3Cc4ccccc4C3)CC[C@H]21`, the reporter increase is -3.82%.

As to `CCC(=O)N1C[C@@H](C)[C@@H](OC)CN(C)C(=O)c2ccc(NC(=O)Nc3ccccc3)cc2OC[C@H]1C`, the reporter increase was 0.261%.

In the case of `O=C(C[C@H]1C=C[C@@H](NC(=O)CC2CC2)[C@H](CO)O1)NCc1ccc(-c2ccccc2)cc1`, the reporter increase is 1.19%.

For the molecule `O=C(Nc1ccccc1N1CCOCC1)c1csc2c1CCCC2`, the reporter increase was 2.6%.

For `N#C[C@H]1[C@@H](c2ccc(-c3ccccc3F)cc2)[C@H](CO)N1C(=O)c1ccccn1`, the reporter increase was -5.75%.

Turning to `C[C@H]1CN([C@@H](C)CO)C(=O)CCCn2cc(nn2)CO[C@H]1CN(C)C(=O)Nc1ccc(F)cc1`, the reporter increase is -7.14%.

Regarding `Cc1ccc(-c2ccc3c(c2)O[C@H](CN(C)C(=O)Nc2ccccc2)[C@@H](C)CN([C@@H](C)CO)S3(=O)=O)cc1`, the reporter increase is -1.56%.

As to `CC=Cc1ccc2n(c1=O)C[C@@H]1[C@@H](CO)[C@H](C(=O)NCc3cccc(OC)c3)N[C@H]21` (mixture of isomers), the reporter increase is 0.983%.

In the case of `O=C(C1CCC1)N1CCCCN2[C@H](CO)[C@H](c3ccc(-c4cccc(F)c4)cc3)[C@H]2C1`, the reporter increase was -5.73%.

In the case of `O=C(Nc1ccon1)c1nc[nH]c1C(=O)NCc1ccccc1`, the reporter increase was -6.72%.

Turning to `CS(=O)(=O)N1CCc2cc(C(=O)Nc3ccccc3)ccc21`, the reporter increase is 47.5% (active).

On to `Cc1cc(NC(=O)CSc2nc3c(cc2C#N)CCCCC3)no1`, for which the reporter increase was -7.82%.

Turning to `CCOC(=O)C1(Cc2ccccc2C)CCCN(C(=O)CCc2c(C)noc2C)C1` (stereo not drawn), the reporter increase was 4.36%.

As for `CC(Sc1ncnc2c1cnn2-c1ccccc1)C(=O)Nc1ccc(N2CCOCC2)cc1` (stereo not drawn), the reporter increase is 13.9%.

For `Cn1c(=NC(=O)C2CC2)sc2cc(F)cc(F)c21`, the reporter increase was 62% (active).

Regarding `COc1ccc2[nH]cc(CCN3C(=O)c4ccc(C(=O)O)cc4C3=O)c2c1`, the reporter increase is 77% (active).

On to `C[C@H]1CN([C@@H](C)CO)C(=O)c2cc(Br)cnc2O[C@@H]1CN(C)C(=O)c1ccccc1`, for which the reporter increase is -3.42%.

Take `CCCNC(=O)N(C)C[C@H]1Oc2cc(-c3ccncc3)ccc2S(=O)(=O)N([C@H](C)CO)C[C@H]1C`: the reporter increase was 0.442%.

Regarding `CN1CCN(S(=O)(=O)c2ccc(NC(=O)c3ccco3)cc2)CC1`, the reporter increase was 7.27%.

As to `CO[C@H]1CN(C)C(=O)c2ccc(NC(=O)c3cccc(F)c3)cc2OC[C@H](C)N(CC2CC2)C[C@@H]1C`, the reporter increase is 9.27%.

As to `Cc1ccc(-c2nc3ccc(Cl)cn3c2Cc2ccccc2)cc1`, the reporter increase is 44.1% (active).

Regarding `C[C@H]1CN([C@@H](C)CO)S(=O)(=O)c2ccc(C3=CCCC3)cc2O[C@@H]1CN(C)Cc1ccccc1`, the reporter increase is 1.2%.

On to `O=C(Nc1ccccc1)c1ccccc1Br`, for which the reporter increase was 22.5%.

On to `O=C(Nc1cccc(Cl)c1Cl)c1ccccc1NC(=O)C1CC=CCC1C(=O)O` (stereo not drawn), for which the reporter increase was 5.49%.

As to `C/C=C/c1cnc2c(c1)C(=O)N([C@@H](C)CO)C[C@H](C)[C@H](CN(C)C(=O)CN1CCOCC1)O2`, the reporter increase is 1.11%.

As to `COc1cccc(C#Cc2cnc3c(c2)C(=O)N([C@@H](C)CO)C[C@H](C)[C@H](CN(C)CC2CC2)O3)c1`, the reporter increase is -5.64%.

`Cc1noc(C)c1NC(=O)N[C@@H]1C=C[C@H](CC(=O)N2CCCCC2)O[C@H]1CO`: the reporter increase is -4.9%.

On to `O=C(CSC1=NCCS1)Nc1nc(-c2ccccc2)cs1`, for which the reporter increase was 5.05%.

For `COC(=O)C[C@@H]1CC[C@H]2[C@H](COc3ccc(NC(=O)c4cccs4)cc3C(=O)N2C)O1`, the reporter increase was 2.44%.

On to `O=C(Nc1cccc(C(=O)O)c1)/C(=C\c1ccccc1)NC(=O)c1ccc(Br)o1`, for which the reporter increase is -2.41%.

For the molecule `CCn1c(Cc2cccs2)nnc1SCC(=O)c1ccc(C)cc1`, the reporter increase was 25.1%.

For the molecule `CCC(=O)Nc1ccc2c(c1)C(=O)N(C)C[C@@H](OC)[C@@H](C)CN(Cc1ccccc1OC)[C@H](C)CO2`, the reporter increase was -3.34%.

The record behind these values is PubChem BioAssay AID602393 (Broad Institute, 2012).
